Consider 8 molecules from PubChem BioAssay (NCI).

Some test systems named below: NCI-H23 lung; NCI-H226 lung; NCI-H322M lung; HOP-62 NSCLC; NCI-H460 lung; HOP-92 NSCLC; A549/ATCC NSCLC; 786-0 renal; COLO 205 colon; DU-145 prostate; K-562 leukemia; MALME-3M melanoma; MDA-MB-231 breast; RXF 393 renal; SF-268 CNS; SF-295 CNS; SF-539 CNS; UACC-257 melanoma; M14 melanoma; NCI-H522 lung.
Holding throughout (test): NCI-60 one-dose screen, 48 h (100 = growth as untreated, 0 = no growth, -100 = all killed)
What all share (details): 10 µM unless noted

This is part of a sample that, as a whole, favours compounds with a hit. Of some 83,000 tested, about 20% had one in any assay.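 Negative percent growth values reflect cell death: -40 means 40% of the cells present at the start died, and -100 means all died.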 Unmarked numbers belong to inactive results. Active and inactive are the calls of the source. Rule for the calls: active = growth percent below 10; inactive = the rest.

As to `CCOC(=O)c1nnn(Cc2cc(=O)oc3ccc(O)cc23)c1C`, the growth was 101% with NCI-H23 lung; 99.6% in the assay on NCI-H226 lung; 105% in the assay on NCI-H322M lung; 102% in the assay on HOP-62 NSCLC; 99.3% with NCI-H460 lung; 103% in the assay with HOP-92 NSCLC. Also, the growth in the assay on A549/ATCC NSCLC is 98.6%; with 786-0 renal, 103%; with COLO 205 colon it was 105%; in the assay on DU-145 prostate, 115%; with K-562 leukemia it was 103%; with MALME-3M melanoma, 103%. Besides, the growth in the assay on MDA-MB-231 breast was 105%; with RXF 393 renal it was 113%; with SF-268 CNS, 108%; with SF-295 CNS it was 97.7%; in the assay with SF-539 CNS it was 102%; in the assay with UACC-257 melanoma, 105%. Further, in the assay with M14 melanoma, the growth is 100%.

In the case of `CCOC(=O)NCCCC(=O)NCCc1ccccc1`, the growth with NCI-H23 lung was 98.9%; in the assay with NCI-H226 lung, 96.3%; in the assay with NCI-H322M lung it was 106%; in the assay with HOP-62 NSCLC, 108%; in the assay with NCI-H460 lung, 110%; in the assay with HOP-92 NSCLC it was 111%. Besides, the growth with A549/ATCC NSCLC is 107%; in the assay on 786-0 renal it was 105%; in the assay on COLO 205 colon it was 114%; with DU-145 prostate, 103%; in the assay on K-562 leukemia, 106%; in the assay on MALME-3M melanoma, 103%. Moreover, the growth in the assay with MDA-MB-231 breast is 108%; with RXF 393 renal it was 101%; in the assay on SF-268 CNS it was 101%; in the assay with SF-295 CNS, 104%; in the assay with SF-539 CNS, 106%; in the assay with UACC-257 melanoma, 103%. The growth in the assay on M14 melanoma was 102%.

As for `COc1ccc(C/C(C)=C(\c2ccc(O)cc2)c2ccc(OCCN3CCCCC3)cc2)cc1`, the growth in the assay on NCI-H23 lung is 90.1%; with NCI-H226 lung it was 103%; in the assay on NCI-H322M lung, 93.8%; in the assay with HOP-62 NSCLC, 95.6%; in the assay on NCI-H460 lung, 72.6%; with HOP-92 NSCLC, 72.3%. In addition, the growth with A549/ATCC NSCLC was 79.2%; in the assay on 786-0 renal it was 76.8%; in the assay on COLO 205 colon it was 89.4%; with DU-145 prostate, 90.8%; in the assay with K-562 leukemia it was 22.8%; in the assay on MALME-3M melanoma it was 87.6%. In addition, the growth in the assay on MDA-MB-231 breast is 104%; in the assay with RXF 393 renal, 79.9%; with SF-268 CNS it was 81.7%; with SF-295 CNS it was 98.8%; in the assay on SF-539 CNS, 83%; in the assay with UACC-257 melanoma it was 110%. Moreover, the growth with M14 melanoma is 40.4%.

Turning to `CCN(CC)CCCNc1cc(OC)c(OC)c2cccnc12`, the growth is 7.1% (active) with NCI-H23 lung; 110% with NCI-H226 lung; 85.1% with NCI-H322M lung; 58.3% in the assay on HOP-62 NSCLC; 23.4% with NCI-H460 lung; 84.7% in the assay with HOP-92 NSCLC. The growth is 20.9% with NCI-H522 lung; 56.4% in the assay on A549/ATCC NSCLC; 43.4% in the assay with 786-0 renal; 98.4% with COLO 205 colon; 90.3% with DU-145 prostate; 66.2% in the assay with K-562 leukemia. In addition, the growth in the assay with MALME-3M melanoma is 90.3%; with MDA-MB-231 breast it was 74.2%; with RXF 393 renal, 113%; in the assay on SF-268 CNS, 66.1%; in the assay on SF-295 CNS, 79.5%; in the assay on SF-539 CNS it was 55.7%. Also, the growth in the assay on UACC-257 melanoma was 67%; in the assay with M14 melanoma, 48%.

For the molecule `O=C1Nc2ccc(Cl)cc2/C1=C/c1ccc[nH]1`, the growth with NCI-H23 lung was 66.3%; in the assay on NCI-H226 lung, 97.4%; with NCI-H322M lung it was 69.4%; with HOP-62 NSCLC, 95.8%; in the assay on NCI-H460 lung, 82.3%; with HOP-92 NSCLC, 133%. Also, the growth was 90.3% in the assay with A549/ATCC NSCLC; 108% in the assay with 786-0 renal; 126% with COLO 205 colon; 83.6% with DU-145 prostate; 100% in the assay on K-562 leukemia; 99.1% with MALME-3M melanoma. Besides, the growth with MDA-MB-231 breast was 40.7%; with RXF 393 renal it was 74%; with SF-268 CNS, 96.4%; in the assay on SF-295 CNS, 109%; in the assay on SF-539 CNS, 88.6%; in the assay on UACC-257 melanoma it was 118%. Moreover, the growth in the assay on M14 melanoma is 78.4%.

Regarding `Cc1cc2oc(/C=C/c3ccccc3)cc(=O)c2c(C)c1Cl`, the growth with NCI-H23 lung was 88.8%; in the assay with NCI-H226 lung it was 103%; with NCI-H322M lung, 110%; in the assay on HOP-62 NSCLC, 103%; with NCI-H460 lung, 105%; in the assay on HOP-92 NSCLC it was 97%. Further, the growth with NCI-H522 lung was 93.8%; in the assay on A549/ATCC NSCLC, 91.6%; in the assay on 786-0 renal it was 93.2%; in the assay on COLO 205 colon, 104%; with DU-145 prostate it was 103%; in the assay with K-562 leukemia, 118%. For the same molecule, the growth in the assay with MALME-3M melanoma is 94%; in the assay on MDA-MB-231 breast, 107%; in the assay on RXF 393 renal, 98%; in the assay with SF-268 CNS, 102%; with SF-295 CNS, 96.2%; in the assay on SF-539 CNS, 98.9%. Besides, the values for the growth in the assay with UACC-257 melanoma and in the assay on M14 melanoma were 97% and 108%, respectively.

In the case of `c1cc(OCCCCCOc2cccc(-c3nc4ccccc4[nH]3)c2)cc(-c2nc3ccccc3[nH]2)c1`, the growth in the assay with NCI-H23 lung is 3% (active); in the assay on NCI-H226 lung, 10.2%; in the assay with NCI-H322M lung, 23.1%; in the assay with HOP-62 NSCLC it was 39.1%; in the assay on NCI-H460 lung, 6.73% (active); in the assay on HOP-92 NSCLC, -29.3% (active). The growth was -14.8% (active) with NCI-H522 lung; 13.9% in the assay with A549/ATCC NSCLC; 19.8% in the assay with 786-0 renal; -59.1% (active) in the assay on COLO 205 colon; 33.2% in the assay on DU-145 prostate; 9.81% (active) in the assay on K-562 leukemia. The growth was -13.6% (active) with MALME-3M melanoma; 19.6% with MDA-MB-231 breast; 6.51% (active) with RXF 393 renal; 61.3% in the assay with SF-268 CNS; 8.95% (active) with SF-295 CNS; 28.3% in the assay on SF-539 CNS. For the same molecule, the growth in the assay with UACC-257 melanoma is 22.9%; with M14 melanoma, 20.1%.

On to `Cc1ccc(-c2csc(NC(=O)CSc3nc(N)cc(N)n3)n2)cc1`, for which the growth in the assay with NCI-H23 lung is 42.7%; in the assay with NCI-H226 lung, 96.3%; in the assay on NCI-H322M lung it was 87%; in the assay with HOP-62 NSCLC, 50.9%; in the assay with NCI-H460 lung, 78.6%; in the assay with HOP-92 NSCLC it was 89.3%. Also, the growth is 54.6% in the assay on NCI-H522 lung; 62.7% with A549/ATCC NSCLC; 72.2% with 786-0 renal; 50.8% with COLO 205 colon; 77.2% in the assay on DU-145 prostate; 20.1% with K-562 leukemia. Besides, the growth in the assay on MALME-3M melanoma was 57.9%; with MDA-MB-231 breast it was 67.5%; with RXF 393 renal it was 92.1%; with SF-268 CNS, 73.6%; in the assay with SF-295 CNS, 50.2%; in the assay on SF-539 CNS it was 76.9%. Further, the growth is 79.9% in the assay with UACC-257 melanoma and 67.8% in the assay on M14 melanoma.
